Records with an inconclusive call do not appear. Unmarked numbers belong to inactive results. The call rests on the fitted dose curve.
test: qHTS assay to identify small molecule agonists of the hypoxia (HIF-1) signaling pathway - cell viability counter screen (AID 1224844); settings: HRE-bla ME-180 viability, CellTiter-Glo luminescence, 17 h; series mostly up to 76.8 µM; activity change, negative = cytotoxicity: at the top concentration; further: nearly all actives have a fitted effect of over 50% in size
Text: National Center for Advancing Translational Sciences [NCATS]
NIH Chemical Genomics Center [NCGC]
U.S. Environmental Protection Agency [EPA]
National Institutes of Environmental Health Sciences [NIEHS]
National Toxicology Program [NTP]
U.S. Food and Drug Administration [FDA]
Hypoxia-inducible factor-1 (HIF-1) is the major hypoxia-regulated transcription factor that controls cellular responses to low oxygen concentration. HIF-1 is composed of two subunits: hypoxia responsive HIF-1-alpha and constitutively expressed HIF-1-beta, which is also known as aryl hydrocarbon receptor nuclear translocator. During hypoxic conditions, HIF-1-alpha heterodimerizes with HIF-1-beta and translocates into the nucleus where the HIF-1 complex binds to the hypoxia-response element (HRE) and activates expression of target genes such as VEGF (vascular endothelial growth factor). The HIF-1 pathway is essential to normal growth and development, and is involved in the pathophysiology of cancer, inflammation, and ischemia.
Using a beta-lactamase reporter-gene under control of the hypoxia response element, a cell-based assay [CellSensor(TM) HRE-bla ME-180 from Life Technologies, Carlsbad, CA] was used to measure hypoxia-induced signaling. Tox21 10K library compounds were measured for their ability to induce the reporter gene activity. The cytotoxicity of the Tox21 compound library against HRE-bla ME-180 cell line was tested in parallel by measuring cell viability using CellTiter-Glo assay (Promega, Madison, WI) in the same assay wells.
Tox21 Assay Protocol Summary:
HRE-bla ME-180 cells were dispensed at 2,000 cells per well in 6 uL of assay medium containing 0.5% dialyzed FBS into black wall/clear-bottom 1536-well plates using a Multidrop Combi (Thermo Scientific, Waltham, MA) dispenser. After the assay plates were incubated at 37C and 5% CO2 for 5 hrs, 23 nL of compounds dissolved in DMSO, positive controls or DMSO only was transferred to each well of the assay plate using a Pintool station (Kalypsys, San Diego, CA). The assay plates were incubated at 37C and 5% CO2 for 17 hrs. One uL of LiveBLAzerTM B/G FRET substrate (CCF4-AM) (Life Technologies) was added to each well using a Flying Reagent Dispenser (FRD, Aurora Discovery, San Diego, CA). After 2 hr incubation at room temperature, fluorescence intensity (405 nm excitation, 460 nm and 530 nm emissions) was measured using an Envision plate reader (PerkinElmer, Shelton, CT). For cytotoxicity, 4 ul/well of CellTiter-Glo reagent was added into the assay plates using an FRD. After 30 min incubation at room temperature, the luminescence intensity was measured using a ViewLux plate reader (PerkinElmer).
On the % scale 0 is the no-effect control and ±100 the full control effect.

| Structure (SMILES) | activity change, negative = cytotoxicity |
| --- | --- |
| O=C(c1ccccc1)c1cccc(O)c1 | 7.47% |
| C[C@@H]1CCC[C@H](C)N1CCCC(O)(c1ccccc1)c1ccccn1 (stereo not given in full) | 4.49% [at 35.3 µM] |
| CC(=O)OC/C=C(/C)CCC=C(C)C | -0.553% |
| O=C1CC2(CCCC2)CC(=O)N1CCNCC1COc2ccccc2O1 (stereo not given) | 4.24% [at 35.3 µM] |
| CCO[Si](CC(C)C)(OCC)OCC | 14.2% |
| CCCCCCCCCCCCCCBr | -17.7% |
| CCCCC(O)/C=C(C)/C=C/C=C/C(=O)N1CCCC1=O (stereo not given) | 4.42% [at 35.3 µM] |
| CO/N=C(\C(=O)O)c1csc(NC(=O)CCl)n1 | 5.75% [at 35.3 µM] |
| COC(=O)/C=C(\C)CCC=C(C)C | -6.74% |
| Nc1cc(S(=O)(=O)O)ccc1O | 5.85% |
| CCOC(=O)[C@H](CCc1ccccc1)N[C@H]1CS[C@H](c2cccs2)CN(CC(=O)O)C1=O | -7.93% [at 35.3 µM] |
| C[C@@H]1NC(=O)[C@@H](N)CNC(=O)[C@H](C2CCNC(N)=N2)NC(=O)/C(=C/NC(N)=O)NC(=O)[C@H](CNC(=O)C[C@@H](N)CCCN)NC1=O (stereo not given in full) | 3.53% [at 0.29 µM] |
| CC1(C)C(=O)C(C)(C)C1=O | -1.49% |
| CCCC[O][Al]([O]CCCC)[O]CCCC | 11.2% |
| O=S(=O)(O)CC(O)CCl (stereo not given) | 6.59% |
| CC(=O)OC1CCC(C(C)(C)C)CC1 (stereo not given) | 0.579% |
| CCN1CCN(C(=O)N[C@@H](C(=O)N[C@@H]2C(=O)N3[C@@H]2SC(C)(C)[C@H]3C(=O)O)c2ccccc2)C(=O)C1=O | -3.54% [at 35.3 µM] |
| C=CCn1cc[n+](C)c1 | 13.2% |
| Cc1nc2ccc(Cl)cc2[nH]1 | 9.63% |
| O=c1[nH]c(=O)c2cn[nH]c2[nH]1 | 7.25% |

| Structure (SMILES) | activity change, negative = cytotoxicity |
| --- | --- |
| COC(=O)N/N=C/c1c[n+]([O-])c2ccccc2[n+]1[O-] | -1.53% [at 35.3 µM] |
| CC(C)C(=O)Nc1cccc(C2CN3CCSC3=N2)c1 (stereo not given) | 3.13% [at 35.3 µM] |
| CN1CCN(C(=O)C2CCCCC2)CC1 | 3.35% [at 35.3 µM] |
| Cc1cc(=O)oc2cc(O[C@@H]3SC[C@@H](O)[C@H](O)[C@H]3O)ccc12 | 1.11% [at 35.3 µM] |
| O=C(O)Cc1ccccc1Oc1ccc(Cl)cc1Cl | -0.0704% [at 35.3 µM] |
| C/C(=N\O)c1ccc(OCC(=O)N2CCCCC2)cc1 | -1.11% [at 35.3 µM] |
| Cc1ccc2ccccc2n1 | 6.39% |
| C=CCN(CC=C)CC=C | -0.192% |
| C/C=C/C(=O)CCCC | 11.8% |
| CCCc1ccc(O)c(OC)c1 | -5.51% |
| CC(C)CC(O)Cc1ccccc1 (stereo not given) | -0.546% |
| C=CCCCCCCCCCCCCCC | -3.81% [at 15.8 µM] |
| C[C@@H]1CC[C@@]2(OC1)O[C@H]1C[C@H]3[C@@H]4CC[C@H]5C[C@@H](O)CC[C@]5(C)[C@H]4CC(=O)[C@]3(C)[C@H]1[C@@H]2C | 3.36% [at 6.97 µM] |
| CCCCS | 8.57% |
| CCCCCCCCS(=O)(=O)O | 5.16% |
| CCCC(C)C(O)CC (stereo not given) | 7.22% |
| COc1cc(NS(=O)(=O)c2ccc(N)cc2)ncn1 | 5.7% [at 35.3 µM] |
| Cc1ccc2cccnc2c1 | -3.77% |
| CN(C)c1cc(NC(=O)CNC(C)(C)C)c(O)c2c1C[C@H]1C[C@H]3[C@H](N(C)C)C(=O)C(C(N)=O)=C(O)[C@@]3(O)C(=O)C1=C2O | 3.67% [at 35.3 µM] |
| C=CC(C)(CCC=C(C)C)OC(=O)C(C)C (stereo not given) | -2.73% |

— PubChem BioAssay (Tox21)
